Assay outcomes from PubChem BioAssay.
Most compounds without a hit are left out; they make up all but 6.9% or so of the library.
BAZ2B inh: qHTS Assay for Inhibitors of BAZ2B; Bromodomain adjacent to zinc finger domain protein 2B (Homo sapiens), Q9UIF8; AlphaScreen BAZ2B-H3K14Ac peptide displacement; Potency, µM (top dose mostly 114 µM), inactives show top-dose activity change, negative = inhibition, usual class: inhibitors; 360,000 compounds, 4.4% hits; note: % is set by controls: 0 for no effect and ±100 for the full control effect; nearly all actives have a fitted effect of over 60% in size
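AlphaScreen displacement of biotin-H3(5-23)K14Ac peptide (50 nM final) from BAZ2B (50 nM final) in PBS pH 7.4, 0.01% Tween-20; complex preformed 30 min RT, then compounds (top 110 uM) 30 min RT, beads 20 min dark.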
PLK1 PBD inh: qHTS for Inhibitors of PLK1-PDB (polo-like kinase 1 - polo-box domain): Primary Screen; Serine/threonine-protein kinase PLK1 (Homo sapiens), P53350; Plk1 PBD binding of FITC phosphopeptide, fluorescence polarization; Potency, µM, without a hit: max response, negative = inhibition, most hits filed as inhibitors; 360,000 compounds, 2.8% hits; note: series mostly up to about 57 µM; % is set by controls: 0 for no effect and ±100 for the full control effect; nearly all actives have a fitted effect of over 65% in size
Target sequence (P53350 whole entry, looked up, the tested form may be a part): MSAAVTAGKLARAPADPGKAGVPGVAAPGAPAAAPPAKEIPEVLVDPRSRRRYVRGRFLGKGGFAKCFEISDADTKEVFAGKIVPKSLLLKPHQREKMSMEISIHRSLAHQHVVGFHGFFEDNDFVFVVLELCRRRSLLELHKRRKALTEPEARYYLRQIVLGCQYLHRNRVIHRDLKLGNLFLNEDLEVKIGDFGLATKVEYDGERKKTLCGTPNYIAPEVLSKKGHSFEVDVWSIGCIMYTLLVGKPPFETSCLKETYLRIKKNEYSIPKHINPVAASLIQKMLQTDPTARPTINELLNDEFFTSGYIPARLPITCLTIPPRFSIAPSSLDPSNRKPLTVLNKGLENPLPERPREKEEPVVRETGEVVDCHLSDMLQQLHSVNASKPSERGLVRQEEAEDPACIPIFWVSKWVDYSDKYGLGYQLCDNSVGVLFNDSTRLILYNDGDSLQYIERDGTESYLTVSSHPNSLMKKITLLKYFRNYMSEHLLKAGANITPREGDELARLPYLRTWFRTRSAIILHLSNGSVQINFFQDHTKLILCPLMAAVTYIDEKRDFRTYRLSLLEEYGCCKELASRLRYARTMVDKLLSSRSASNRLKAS
VDR inhibitor: Inhibitors of the vitamin D receptor (VDR): qHTS; VDR-SRC2-3 peptide fluorescence polarization, 2 h; Potency, µM, for inactives: max response, negative = inhibition, actives largely listed as inhibitors; 400,000 compounds, 0.93% hits; note: % is set by controls: 0 for no effect and ±100 for the full control effect
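VDR–SRC2-3 interaction, FP format. Cmpds 23 nl via pintool, brief spin, 2 h ambient incubation.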
L3MBTL1 block: qHTS Assay for the Inhibitors of L3MBTL1. Lethal(3)malignant brain tumor-like protein 1 (Homo sapiens), Q9Y468. AlphaScreen L3MBTL1–H3K9me1 peptide binding. Potency, µM (top dose mostly 57.1 µM), inactives show top-dose activity, negative = inhibition, actives largely listed as inhibitors. 230,000 compounds, 0.66% hits; note: % is set by controls: 0 for no effect and ±100 for the full control effect; nearly all actives have a fitted effect of over 60% in size
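Read-out is AlphaScreen signal from streptavidin donor and nickel chelate acceptor beads (10 ug/mL final each) bridging L3MBTL1 (50 nM) and biotinylated K9-monomethylated H3(1-15) peptide (75 nM), after 30 min compound exposure at room temperature.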
HP1b chromo inh: HTS for Inhibitors of HP1-beta Chromodomain Interactions with Methylated Histone Tails | 390,000 compounds, 0.56% hits | Potency, µM (titrated, usually from 114 µM), without a hit: at the top dose activity change, negative = inhibition, usual class: inhibitors | AID 540317, 2011 | Chromobox protein homolog 1 (Homo sapiens), P83916 | AlphaScreen HP1-beta / biotin-H3K9me3 peptide binding; note: nearly all actives have a fitted effect of over 70% in size
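HP1-beta protein (50 nM final) preincubated 30 min at room temperature with biotinylated H3(1-18)K9me3 peptide (50 nM) in PBS pH 7.4, 0.01% Tween-20, then compound added for 30 min. AlphaScreen streptavidin donor/nickel chelate acceptor beads (10 ug/mL final), 30 min dark, luminescence read.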
JMJD2A Tudor: qHTS Assay for Inhibitors of JMJD2A-Tudor Domain; Lysine-specific demethylase 4A (Homo sapiens), O75164; AlphaScreen JMJD2A-Tudor / H3K4me3 peptide binding; Potency, µM (series often up to 114 µM), inactives show at the top dose activity change, negative = inhibition, usual class: inhibitors; 390,000 compounds, 4.4% hits; AID 504339, 2011; note: % is set by controls: 0 for no effect and ±100 for the full control effect; nearly all actives have a fitted effect of over 50% in size
Numbers without * were called inactive; ? = inconclusive; . = no result shown; [ ] = remark or other dose. Calls come from the whole dose curve; as a rule, active = well fitted curve in the direction sought with a large enough effect; inconclusive = small, poorly fitted or top-dose-only effect, or another doubt; inactive = no such curve, though single readings can be large; an effect the other way counts as inactive or inconclusive. Potency is the fitted concentration of half-maximal effect.

SMILES | BAZ2B inh | PLK1 PBD inh | VDR inhibitor | L3MBTL1 block | HP1b chromo inh | JMJD2A Tudor
CCOc1ccccc1NC(=O)N1CCC2(CC1)Oc1ccccc1C(=O)N2Cc1ccccc1F | -16% | . | -3% | . | 17% | -18%
CN1C(=O)N(C)C(c2cccc([N+](=O)[O-])c2)C2=C1CCCC2=O (centres undefined) | -2% | -4% | -11% | . | 3% | -13%
C#CCOCCOCCOCCNc1nc(N2CCN(C(=O)[C@H](CO)n3cc([C@@H](N)C(C)C)nn3)CC2)nc(N2CCN(C(=O)[C@H](CCC(=O)O)n3cc([C@@H](N)CCCCN)nn3)CC2)n1 | . | 2% | 13% | -3% | 43% | ?
O=C(N/N=C/c1ccc[nH]1)c1cc2ccccc2cc1O | 40µM* | -5% | -10% | . | -2% | ?
COc1ccc(CNC(=O)CCc2c(C)nc3c(c(C)nn3-c3ccccc3)c2C)cc1 | 1% | . | 15% | . | 46% | -1%
CCc1ccc(NC(=O)CSc2nc(-c3ccc(C)cc3)nc3c2Cc2c(CO)cnc(C)c2O3)cc1 | 50µM* | . | -3% | -9% | 43% | -24%
CC1(C)CC(NC(=O)c2ccccn2)CC(C)(C)N1O | 50µM* | ? | 3% | 7% | 47% | ?
CN(C)c1ccc(/C=C/C(=O)c2ccc(O)cc2)cc1 | . | 64% | 2% | . | 2% | -25%
CCN(CC)CCOC(=O)c1cccnc1 | . | . | -1% | . | . | .
CC1CCCC(NS(=O)(=O)c2cc3c(cc2Cl)NC(=O)CO3)C1C (centres undefined) | 0% | -1% | 26% | 8% | 47% | -7%
Cc1ccc(C2c3c(-c4ccccc4O)n[nH]c3C(=O)N2CCc2ccccc2)cc1 (centres undefined) | 4% | . | 10% | . | 65% | -7%
N#C/C(=N\Nc1ccccc1Cl)C(=O)c1ccccc1 | ? | ? | -3% | -22% | -21% | -29%[57.1 µM]
COCCCn1c(=O)c2ccccc2n2c(=S)[nH]nc12 | -11% | 0% | 3% | . | ? | 10µM*
O=C(O)CC(Cn1[nH]nnc1=S)c1ccccc1 (centres undefined) | ? | ? | -8% | . | 13% | 50µM*
COC1CCN(C(=O)c2ccc3oc(Cc4ccc(Cl)cc4)nc3c2)CC1 | -11% | -17% | -9% | . | 42% | -7%
COc1ccc(NC(=O)CSc2nnc(N)s2)cc1 | -2% | -3% | -8% | 0% | 17% | -10%
Cc1ccc(Cn2cc(CCC(=O)NC3CCCCC3)c3ccccc32)cc1 | -13% | . | 1% | . | 2% | -16%
C=C(C)C(=O)Nc1cccc(C2=NOC3(C2)C[C@@H](C(N)=O)N(C(=O)C(=C)C)C3)c1 (some centres undefined) | 5µM* | -27% | -15% | . | 8.9µM* | 7.9µM*
CCCOC(=O)c1ccc(Nc2nc3ccccc3nc2-n2nc(C)cc2C)cc1 | 16% | . | 7% | . | 78% | 28%
O=C(/C=C/c1ccco1)c1ccc(NC(=O)C23CC4CC(CC(C4)C2)C3)cc1 | 35µM* | -24% | ? | 22µM* | ? | ?
O=C(C=Cc1ccccc1)c1ccc([N+](=O)[O-])cc1 | . | -21% | 10µM* | . | -20% | -33%
O=[N+]([O-])c1ccccc1CN1CCN(c2ncccn2)CC1 | 50µM* | ? | -10% | 3% | ? | 18µM*
CCn1nc(C)c([N+](=O)[O-])c1C(=O)NNC(=O)c1ccc(Cl)cc1 | 7% | -14% | -11% | 0% | 39% | ?
COc1ccc(OC)c(CCNC(=O)Cn2nc(C)c3c(C)n(-c4ccc(C)cc4)nc3c2=O)c1 | 50µM* | -19% | -10% | . | 27% | -26%
COc1ccc(C(=O)Nc2ccc(C(=O)OCc3cc(=O)n4nc(C(C)C)sc4n3)cc2)cc1 | -3% | . | 10% | . | 37% | -3%
SMILES | BAZ2B inh | PLK1 PBD inh | VDR inhibitor | L3MBTL1 block | HP1b chromo inh | JMJD2A Tudor
O=C(NCc1ccccc1)C1CCN(S(=O)(=O)c2cc([N+](=O)[O-])ccc2Cl)CC1 | 18% | 0% | 2% | 4% | 22% | 3%
CN(CC(=O)Nc1ccccc1C(=O)NC1CC1)Cc1ccco1 | ? | -5% | 1% | 4% | 40% | -6%
COCC(=O)N1CCC2(CCCN(c3ccccn3)C2)CC1 | . | . | -5% | . | . | .
COc1ccc(C2Nc3ccccc3C(=O)N2Cc2ccco2)cc1OC (centres undefined) | . | . | ? | . | ? | -20%[57.1 µM]
O=C(/C=C/Nc1ccc(Nc2ccccc2)cc1)c1cccs1 | 13µM* | 15% | 10% | ? | ? | ?
CCc1nc2ccc(C(=O)N3CCN(C(=O)c4ccco4)CC3)cn2c1N(C=O)Cc1ccc(OC)cc1 | . | -9% | . | . | . | .
Cc1ccc(C(C)C)cc1OCC(=O)Nc1ccc(N2CCCCC2)cc1 | 28µM* | -4% | -17% | -27% | ? | ?
CCc1ccc2nc(N(CCN(C)C)C(=O)c3ccc4ncsc4c3)sc2c1 | ? | -30% | 71µM* | . | ? | 50µM*
COC(=O)c1c(NC(=O)C2CCCCC2C(=O)O)sc2c1CCCCC2 (centres undefined) | -30% | 24µM* | -15% | -8% | -11% | -16%
O=C(CN1CCC(Cc2ccccc2)CC1)N1CCc2ccccc2C1 | 50µM* | 27µM* | -3% | -4% | ? | ?
Cc1cccnc1NC(=O)CCc1nnc2ccc(NCc3ccco3)nn12 | ? | -9% | 7% | . | 38% | -25%
CC(=O)OC1C[C@]2(C)[C@@H](CC(O)C3[C@]4(C)CCC(O)C(C)[C@@H]4CC[C@]32C)/C1=C(/CCC=C(C)C)C(=O)O (some centres undefined) | . | . | 0% | . | . | .
